# Screens: PubChem BioAssay, National Center for Advancing Translational Sciences (NCATS)
# ELG1 repair inh: qHTS screen for small molecules that inhibit ELG1-dependent DNA repair in human embryonic kidney (HEK293T) cells expressing luciferase-tagged ELG1. HEK293T ELG1-luciferase reporter, luminescence, 16 h; DNA damage induced by 5-fluorouridine. AID 504467, 2011. Potency, µM (titrated, usually from 46.1 µM), inactives show at the highest dose activity change, negative = inhibition, usual class: inhibitors. 330,000 tested, 2.3% active; note: potency is the fitted concentration of half-maximal effect; nearly all actives have a fitted effect of over 55% in size
#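 HEK293T cells expressing luciferase-tagged ELG1 (2,000/well) received 5-Fluorouridine plus compound or DMSO for 16 hr at 37 °C. Luciferase was read by ONE-Glo luminescence after 30 min at room temperature.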
# TDP1 cell CPT: qHTS for Inhibitors of human tyrosyl-DNA phosphodiesterase 1 (TDP1): qHTS in cells in presence of CPT. Potency, µM (highest dose often 46.2 µM), for the others: at the highest dose activity change, negative = growth inhibition, most hits filed as inhibitors. chicken DT40 Tdp1-/-;hTDP1 cells + 20 nM CPT, ATP luminescence, 48 h. AID 686979, 2013. 420,000 tested, 12% active; note: potency is the fitted concentration of half-maximal effect; nearly all actives have a fitted effect of over 55% in size
#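 Chicken DT40 Tdp1-/- cells stably complemented with human TDP1 were seeded at 400 cells/well in medium containing 20 nM camptothecin, exposed to pin-transferred compounds, and grown at 37 °C for at least 48 hr. Viability was read as ATP luminescence.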
# HT1080 IDH1KD tx: qHTS for induction of synthetic lethality in tumor cells producing 2HG: qHTS for the HT-1080-IDH1KD cell line; HT-1080 IDH1 knockdown viability, ATP luminescence, 48 h; Potency, µM (titrated, usually from 46.1 µM), for the others: at the top dose activity, negative = toxicity, hits mostly cytotoxic; 360,000 tested, 2% active; AID 686971, 2013;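 note: potency is the fitted concentration of half-maximal effect; 0% = DMSO wells and -100% = cell-free medium wells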
#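 Viability of IDH1-knockdown HT-1080 fibrosarcoma cells was assessed by CellTiter-Glo after 48 h at 37 °C with titrated compound; concentration-effect curves were classified by fit quality and response size.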
# HT1080-NT tox: qHTS for induction of synthetic lethality in tumor cells producing 2HG: qHTS for the HT-1080-NT fibrosarcoma cell line | Potency, µM (top dose mostly 46.1 µM), for inactives: at the highest dose activity, negative = less viability, most hits filed as cytotoxic | 360,000 tested, 1.6% active | HT-1080-NT fibrosarcoma viability, CellTiter-Glo ATP luminescence, 48 h | AID 686970, 2013;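 note: NT is the 2HG producing partner of a matched IDH1 knockdown line; potency is the fitted concentration of half-maximal effect; 0% = DMSO-treated cells and -100% = media-only wells without cells; nearly all actives have a fitted effect of over 55% in size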
#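 Toxicity toward the 2HG-producing NT line was scored as %Activity, normalised to DMSO and no-cell wells, from CellTiter-Glo luminescence after 48 hours' treatment.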
# DT40 TDP1 no CPT: qHTS for Inhibitors of human tyrosyl-DNA phosphodiesterase 1 (TDP1): qHTS in cells in absence of CPT | DT40 Tdp1-/- hTDP1 cells, no CPT, ATP luminescence, 48 h | Potency, µM (series often up to 46.2 µM), inactives show at the top dose activity change, negative = growth inhibition, most hits filed as inhibitors | 420,000 tested, 15% active; note: potency is the fitted concentration of half-maximal effect; nearly all actives have a fitted effect of over 55% in size
#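 Camptothecin absent (DMSO only). Human TDP1-complemented DT40 knockout cells, 400 cells/well, 37 °C for minimum 48 hr; ATP measured via CellTiter-Glo, 30 min dark incubation, luminescence.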
# IL-1B inflam inh: qHTS for Inhibitors of Inflammasome Signaling: IL-1-beta AlphaLISA Primary Screen | THP-1 LPS/ATP IL-1B secretion, AlphaLISA, 16 h; stronger effect = lower value | activity change, % at 57.5 µM | 360,000 tested, 4.7% active | AID 743279, 2014; in the data active = activity change below about -50%; inconclusive = mostly about -30% to -49%
#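 THP-1 cells pretreated 1 hr with compounds (up to 57.5 uM final), then stimulated with LPS (250 ng/mL final) plus ATP (1.25 mM final); secreted IL-1B measured by AlphaLISA after 16 hr, decreased signal indicating inhibition.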
# * hit, by the source's call; i = inactive; ? = inconclusive; . = no result given; [ ] = dose if it differs, or a comment. An excerpt weighted towards active compounds, which were near 19% of everything screened. Unless noted, calls come from the whole dose curve; as a rule, active = well fitted curve in the direction sought with a large enough effect; inconclusive = small, poorly fitted or top-dose-only effect, or another doubt; inactive = no such curve, though single readings can be large; an effect the other way counts as inactive or inconclusive. Unless noted, % is set by controls: 0 for no effect and ±100 for the full control effect.
SMILES,ELG1 repair inh,TDP1 cell CPT,HT1080 IDH1KD tx,HT1080-NT tox,DT40 TDP1 no CPT,IL-1B inflam inh
O=C(CCN1CCN(c2ccccc2)CC1)c1ccc(Cl)cc1,-1%,5.2µM*,-7%,-8%,6.5µM*,-7
CCOC(=O)CCCc1ccc(/C(C)=N/NC(=S)NC)cc1,-14%,?,7%,6%,?,0
CC[C@H](C)[C@@H](CN[C@H](C)CNC)NCCC(c1ccccc1)c1ccccc1,13%,5.2µM*,?,?,3.7µM*,0
CCc1nn2c(=O)cc(COC(=O)c3cccc(NC(=O)c4cccs4)c3)nc2s1,.,?,.,.,15µM*,.
Cc1ccc(S(=O)(=O)N[C@@H](Cc2ccccc2)C(=O)CCl)cc1,16µM*,2.6µM*,16µM*,?,5.2µM*,-107*
Clc1ccccc1Cc1noc(CN2CCCCC2c2ccccn2)n1 (stereo not drawn),10%,?,6%,2%,-26%,4
CCCS(=O)(=O)NC(=O)C1(C)CCCN(C(=O)c2ccccc2Br)C1 (stereo not drawn),.,1%,-1%,23%,-13%,16
O=C(CSC1=Nc2ccccc2C2=NC(Cc3ccccc3)C(=O)N12)Nc1ccccc1C(F)(F)F (stereo not drawn),.,?,.,.,26µM*,.
CCOC(=O)c1ccc(Oc2cn[nH]c2-c2ccc(O)cc2O)cc1,?,-28%,-5%,1%,-24%,0
CCn1nc(C)cc1C(=O)N1CCCC(N2CCN(Cc3ccc4c(c3)OCO4)CC2)C1 (stereo not drawn),2%,-11%,7%,2%,?,32
COc1cc2nc(NC(=O)c3ccc(S(=O)(=O)N4CCOCC4)cc3)sc2cc1OC,.,?,.,.,-16%,.
CC(=O)OCC1OC(Sc2cccc3cccnc23)C(OC(C)=O)C(OC(C)=O)C1OC(C)=O (stereo not drawn),-15%,?,-17%,?,?,-97*
CCC1CN(CCC(=O)N2CCN(c3ncccn3)CC2)Cc2cc(OC)ccc2O1 (stereo not drawn),.,-3%[9.04 µM],.,.,-14%,.
CC(CCc1ccccc1)NC(=O)C1CCN(S(=O)(=O)c2ccc(F)cc2)CC1 (stereo not drawn),0%,-13%,-12%,6%,-7%,-63*
CCCN1CCN(C(=O)c2cc(COc3ccc(F)c(F)c3)on2)CC1,?,-27%,-4%,-12%,1%,-22
O=C1C2CC=CCC2C(=O)N1c1ccc(NCCc2cccc(F)c2)c([N+](=O)[O-])c1 (stereo not drawn),8%,?,-1%,1%,12µM*,7
COCCCn1c(C(=O)N2CCOCC2)cc2c(=O)n3ccccc3nc21,0%,10%,-2%,2%,5%,3
CCOC(=O)c1c(C)n(-c2ccccc2)c2ccc(OC(=O)c3cc(OC)cc(OC)c3)cc12,.,?,.,.,21µM*,.
COc1ccc2c(c1OC)C(=O)N(c1cccc(/C=C/C(=O)O)c1)C2,?,?,-4%,-5%,4%,13
COc1cc(OC)c(/C=N/n2c(C)nnc2C)c(OC)c1,-4%,2%,3%,-3%,?,0
CN1C(=O)c2ccc(N3CCCC3)cc2C1=O,?,?,2%,6%[9.24 µM],?,4
Cn1cc([N+](=O)[O-])c(C(=O)Nc2cc(Oc3cccnc3)cc([N+](=O)[O-])c2)n1,3.2µM*,-18%,18µM*,21µM*,?,-96*
COc1ccc(-n2cc(CNC(C)c3ccncn3)c(-c3cccc(F)c3)n2)cc1 (stereo not drawn),3%,?,-14%,-12%,26µM*,-23
